# Rows were chosen to be rich in hits. Some 7.4% of all compounds tested hit in one or more screens of this group.
# Rab9 prom act = activates the Rab9 promoter | Potency, µM (titrated, usually from 9.22 µM), for inactives: at the top dose activation, negative = inhibition, usual class: activators | Huh7 Rab9 promoter-luciferase reporter, luminescence, 24 h | 320,000 compounds, 2.8% hits | AID 485297; also: % of control where 0% means no effect; nearly all actives have a fitted effect of over 60% in size
#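 Huh7 reporter line, Rab9 promoter upstream of luciferase. Compound exposure 24 h at 37 °C in reduced-serum medium with 10% FBS. Read-out: luminescence.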
# FLuc counter = inhibits or activates purified firefly luciferase, miR-21 counter-screen; P08659; purified FLuc, Km substrates, luminescence inhibition; 360,000 compounds, 6.9% hits; AID 588342; Potency, µM (titrated, usually from 57.5 µM), without a hit: top-dose activity change, negative = inhibition, usual class: inhibitors;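 also: plate controls were vehicle for no effect and reference inhibitor for full effect; nearly all actives have a fitted effect of over 55% in size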
# Target sequence (P08659 whole entry, looked up): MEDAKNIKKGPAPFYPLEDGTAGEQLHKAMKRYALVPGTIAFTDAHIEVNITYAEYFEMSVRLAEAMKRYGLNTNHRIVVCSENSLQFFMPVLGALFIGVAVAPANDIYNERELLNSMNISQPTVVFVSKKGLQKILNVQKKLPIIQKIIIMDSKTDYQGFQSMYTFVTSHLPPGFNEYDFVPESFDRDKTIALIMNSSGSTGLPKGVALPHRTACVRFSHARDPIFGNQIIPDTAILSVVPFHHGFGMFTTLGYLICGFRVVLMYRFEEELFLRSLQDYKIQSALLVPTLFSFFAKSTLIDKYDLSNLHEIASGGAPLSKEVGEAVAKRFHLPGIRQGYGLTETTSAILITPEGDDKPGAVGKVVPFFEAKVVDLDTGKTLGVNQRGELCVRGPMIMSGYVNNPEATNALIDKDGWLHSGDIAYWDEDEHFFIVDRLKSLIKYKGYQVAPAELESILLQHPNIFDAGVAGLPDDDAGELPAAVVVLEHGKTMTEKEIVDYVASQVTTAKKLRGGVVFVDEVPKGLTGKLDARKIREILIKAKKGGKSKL
#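 Purified P. pyralis luciferase (10nM final) with 10uM D-luciferin and 10uM ATP (Km levels) in 50mM Tris acetate pH 7.5, 10mM Mg acetate, 0.01% Tween-20, 0.05% BSA; qHTS 6-point titration, ~60 µM downward; luminescence read.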
# NPC1 promoter act = activators of NPC1 promoter | Huh7 NPC1 promoter luciferase reporter, 24 h | 320,000 compounds, 2.4% hits | AID 485313 | Potency, µM (top dose mostly 9.22 µM), for the others: at the highest dose activation, usual class: activators; also: % of control where 0% means no effect; nearly all actives have a fitted effect of over 60% in size
#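 Cells: Huh7 expressing luciferase under the NPC1 promoter, 1500/well. Seeded 2 h, compound added, incubated 24 h at 37 °C. Luciferase reagent, 10 min ambient, then luminescence.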
# ELG1 genotox = genotoxicity induction in ELG1-luciferase HEK293T cells. HEK293T ELG1-luciferase reporter, luminescence, 16 h. Potency, µM (top dose mostly 46 µM), without a hit: at the top dose activity change, positive = activation, usual class: activators. 330,000 compounds, 1.3% hits. AID 504466; also: % of control where 0% means no effect; nearly all actives have a fitted effect of over 60% in size
#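 Screening used a luciferase reporter fused to human ELG1 in HEK293T cells. Luminescence was read on a CCD plate imager after 16 hr exposure and 30 min ONE-Glo incubation.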
# SMN2 splice enh = SMN2 splice variant enhancement; AID 1458; Potency, µM (highest dose often 46.1 µM), for the others: at the highest dose activity change, positive = activation, most hits filed as activators; 210,000 compounds, 2.8% hits; HEK293 SMN2-luciferase splicing reporter, luminescence, 30-36 h; also: % of control where 0% means no effect; nearly all actives have a fitted effect of over 55% in size
#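 qHTS luciferase splicing reporter: luminescence rises when SMN2 exon 7 is included in transfected HEK293 cells. Compound exposure lasted 30-36 h at 37C, with 4.5 mM final sodium butyrate as control, followed by a ONE-Glo read.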
# An asterisk follows results filed as active; ? = inconclusive; nt = no result given; [ ] = remark or other dose. Calls follow the shape of the dose curve; as a rule, active = well fitted curve in the direction sought with a large enough effect; inconclusive = small, poorly fitted or top-dose-only effect, or another doubt; inactive = no such curve, though single readings can be large; an effect the other way counts as inactive or inconclusive. Potency is read from the fitted curve at half-maximal effect.
SMILES,Rab9 prom act,FLuc counter,NPC1 promoter act,ELG1 genotox,SMN2 splice enh
CCn1cc(C(=O)NCCc2ccc(OC)c(OC)c2)c(=O)c2cc(S(=O)(=O)N3CCc4ccccc4C3)ccc21,nt,-4.3%,nt,nt,4.2%
O=c1n(Cc2ccc([N+](=O)[O-])cc2)c2ccccc2c2nc(-c3ccccc3)nn12,nt,-7.3%,nt,nt,nt
CCOC(=O)c1c(NC(=O)Cc2coc3cc(C)ccc23)sc2c1CCCC2,nt,-12.4%,nt,nt,3.1%
COc1ccccc1C(=O)Nc1ccc(OCC(=O)N2CCCCC2C)cc1 (stereo not drawn),-0.2%,12µM*,-4.8%,1.0%,nt
COc1ccc(C)cc1Nc1nc(N)c2ccccc2n1,0.4%,?,3.6%,-3.1%,nt
Cc1nn(C)c(C)c1CNC(=O)Nc1cccc(Cl)c1,?,?,20.8%,-1.1%,nt
O=C(N/N=C/c1cc2c(cc1Br)OCO2)c1c[nH]c2ccccc12,2.51µM*,9.53µM*,2.51µM*,7.8%,11.2µM*
O=C(CSc1nc2ccccc2[nH]1)c1ccc2c(c1)OCO2,1.41µM*,12µM*,?,13µM*,7.2%
Clc1ccc(-c2ccc(C=Nc3ccc(N4CCOCC4)cc3)o2)cc1,1.0%,4.78µM*,1.5%,0.3%,-32.9%
CC(C)C(=O)Nc1cccc(-c2cn3ccsc3n2)c1,28.9%,15.1µM*,13.3%,?,22.7%
CCOc1cc(C(=O)OCc2cc(=O)n3c(C)csc3n2)cc(OCC)c1OCC,nt,-0.7%,nt,nt,nt
COC(=O)c1ccc(COc2ccccc2/C=C/C(=O)c2ccc(OCC(=O)O)cc2)cc1,3.4%,5.36µM*,-0.2%,-5.0%,nt
Cc1cc(NC(=O)CSc2nc3c(C)ccc(C)c3cc2C#N)no1,0.3%,0.4%,-15.9%,16.9%,nt
CCN(CC)S(=O)(=O)c1ccc(C(=O)N2CC(=O)Nc3ccc(F)cc3C2c2ccccc2)cc1 (stereo not drawn),nt,8.5%,nt,nt,2.2%
CCN(Cc1ccccc1)S(=O)(=O)c1ccc(C(=O)N(CCCN(C)C)c2nc3c(C)c(C)ccc3s2)cc1,-15.8%,0.9%,-0.9%,-3.4%,nt
O=C(Nc1nccs1)c1ccc(NC(=O)C2CC=CCC2C(=O)O)cc1 (stereo not drawn),16.6%,16.9µM*,5.8%,1.1%,-10.5%
Cc1ccc2c(COC(=O)c3ccccc3F)cc(=O)oc2c1,?,0.19µM*,?,2.06µM*,nt
Cc1cc(NS(=O)(=O)c2ccc(NC(=O)COc3ccccc3Br)cc2)no1,nt,?,nt,nt,-0.1%
NC(=O)[C@H]1CC2(CC(c3cccc(NC(=O)COc4ccc(Cl)cc4)c3)=NO2)CN1C(=O)c1ccc(Cl)cc1 (stereo partly drawn),-5.0%,7.57µM*,-0.2%,-17.5%,nt
COCn1c(-c2cccc(Br)c2)nc2ccccc21,21.7%,16.9µM*,1.8%,?,nt
COc1ccc2cc(-c3cc(C(=O)OCC(=O)NC4CCS(=O)(=O)C4)c4ccccc4n3)ccc2c1 (stereo not drawn),0.501µM*,0.477µM*,0.631µM*,?,1.12µM*
CCCOc1ccc(C(=O)Nc2ccc(NC(=O)c3cccs3)cc2)cc1,12.1%,-2.8%,0.6%,4.9%,nt
COc1cc2c(=O)n(Cc3ccccc3Cl)c(=O)n(CC(=O)Nc3ccc(C)c(C)c3)c2cc1OC,nt,2.0%,nt,nt,3.8%
Cc1sc2nc(C)n(/N=C/N(C)C)c(=O)c2c1C,1.0%,-2.1%,3.3%,2.9%,nt
CC1(C)O[C@@H]2C[C@H]3[C@H]4C[C@H](F)C5=CC(=O)C=C[C@@]5(C)[C@@H]4[C@H](O)C[C@]3(C)[C@]2(C(=O)CO)O1,nt,nt,nt,nt,3.2%[20.6 µM]
SMILES,Rab9 prom act,FLuc counter,NPC1 promoter act,ELG1 genotox,SMN2 splice enh
CS(=O)(=O)c1ccc2nc(NC(=O)c3cccc([N+](=O)[O-])c3)sc2c1,1.26µM*,1.69µM*,1.58µM*,?,nt
CS(=O)(=O)N(CC(=O)O)Cc1cccc(CN(CC(=O)O)S(C)(=O)=O)c1,1.0%,-1.7%,-4.0%,-2.8%,nt
Cc1ccc2nc(-c3cccnc3)c(Nc3ccccc3C)n2c1,-10.5%,-1.1%,1.0%,-9.8%,-3.8%
O=C(CON1C(=O)c2ccccc2C1=O)c1ccccc1,nt,nt,nt,nt,-7.2%[9.22 µM]
C/C(=N\NC(=O)c1nn(C)cc1Br)c1cccc(NC(=O)c2ccncc2)c1,18.4%,12µM*,8.5%,0.6%,12.1%
Cc1cc2ncc(-c3ccccc3)nc2cc1C,0.794µM*,0.601µM*,1.26µM*,1.64µM*,5.01µM*
Cc1cc(-c2ccccc2)n2ncc(-c3ccccc3)c2n1,0.501µM*,0.19µM*,2.82µM*,0.206µM*,-51.5%
Cc1ccc(NC(=O)COC(=O)c2ccco2)cc1,-1.2%,16.9µM*,-2.1%,4.3%,nt
O=C(NC(=S)NNC(=O)c1ccccc1O)c1ccc(F)cc1,3.4%,26.9µM*,-0.5%,2.1%,nt
Cc1ccc(-c2cc(-c3cccs3)[nH]n2)c(O)c1,2.7%,6.75µM*,2.9%,4.11µM*,47.3%
CCCc1cc2c(n1CCc1ccc(Cl)cc1)C(C)C1CN(C(=O)c3ccccc3)C(C)(C(=O)OC)C21 (stereo not drawn),nt,nt,nt,nt,-17.2%
Cc1cc(N2CCN(C)CC2)nc2ccc(NC(=O)Nc3cccc(Cl)c3)cc12,nt,13.5µM*,nt,nt,nt
CCN(CC(=O)NCc1ccc(Cl)cc1)C(=O)Cc1ccccc1[N+](=O)[O-],3.55µM*,?,2.51µM*,?,nt
O=[N+]([O-])c1ccc2[nH]c(O)c(N=NC3CCS(=O)(=O)C3)c2c1 (stereo not drawn),0.4%,0.0%,-0.7%,1.0%,nt
CCCCCC(=O)Nc1ccc2oc(-c3cncc(Br)c3)nc2c1,1.58µM*,6.8%,0.708µM*,?,11.2µM*
COC(=O)C(C)Oc1ccc(-c2nccc(-c3ccccn3)n2)cc1 (stereo not drawn),8.8%,19µM*,13.5%,1.1%,nt
CC(C)OC(=O)c1ccc(COC(=O)c2cnccn2)cc1,0.1%,7.57µM*,0.6%,2.1%,-7.5%
O=C1NC(=S)N/C1=C\c1ccc(N2CCOCC2)cc1,23.4%,21.3µM*,29.2%,?,18.2%
CC(=O)Nc1ccc(-c2csc(NCc3ccccc3)n2)cc1,?,19µM*,22.1%,?,16.9%
CCOc1ccc(OCC)c(Nc2cc(C)nc3ncnn23)c1,-4.5%,-0.7%,-8.8%,20.6µM*,11.2µM*
Cc1cccc(N2NC(=O)/C(=C/c3ccc(-c4ccc(Cl)c(C(=O)O)c4)o3)C2=O)c1,0.9%,23.9µM*,1.0%,2.1%,-25.8%
Nn1c(SCc2cn3cc(Cl)ccc3n2)nnc1-c1ccncc1,2.3%,0.5%,2.5%,-3.1%,5.1%
Cc1ccc(NC(=O)c2noc3c2CCCCC3)cc1,0.501µM*,9.53µM*,0.562µM*,?,11.2µM*
N/C(CS(=O)(=O)c1ccccn1)=N\OC(=O)c1ccc(Cl)cc1,-2.7%,-12.9%,2.4%,8.8%,nt
NC(=O)c1ccsc1NC(=O)c1ccc(N2CCCC2=O)cc1,0.631µM*,3.01µM*,2.24µM*,1.64µM*,17.8µM*
CC(=O)c1sc(NC(=O)c2ccccc2C)nc1C,?,?,20.9%,?,12.3%
CN(C)S(=O)(=O)n1cnc([C@@H]2[C@H]3C(=O)OC[C@@H]3C[C@@]23N=CN(Cc2ccccc2)C3=O)c1,0.5%,-0.4%,3.4%,-0.8%,nt
CCOC(=O)Cc1csc(NC(=O)c2ccncc2)n1,-2.7%,-2.6%,0.3%,-6.3%,-27.4%
Cc1cc(N2CCN(c3ccccc3)CC2)nc2ccccc12,14.0%,15.1µM*,11.3%,4.0%,nt
